Among all 330,000 compounds or so, about 5,800 (1.8%) were called active. The entries come from a sample that favours actives as a whole. Unmarked numbers belong to inactive results.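 The calls were made as follows: active = inhibition above about 50% at the single tested dose (limit read from the data); inactive = the rest.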
These compounds were tested against Sentrin-specific protease 6 (Homo sapiens) (UniProt Q9GZR1) (assay: SENP6 protease inhibitors, primary screen, biochemical, luminescence, uHTS (AID 2599;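 also: plate controls were DMSO wells with enzyme for no effect and DMSO wells lacking enzyme for full effect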)). Details: Recombinant SENP6 catalytic domain, aminoluciferin luminescence; at 10 µM; active compounds read high.
Sequence of Sentrin-specific protease 6 (Homo sapiens) (Q9GZR1 628-1112 limits assumed): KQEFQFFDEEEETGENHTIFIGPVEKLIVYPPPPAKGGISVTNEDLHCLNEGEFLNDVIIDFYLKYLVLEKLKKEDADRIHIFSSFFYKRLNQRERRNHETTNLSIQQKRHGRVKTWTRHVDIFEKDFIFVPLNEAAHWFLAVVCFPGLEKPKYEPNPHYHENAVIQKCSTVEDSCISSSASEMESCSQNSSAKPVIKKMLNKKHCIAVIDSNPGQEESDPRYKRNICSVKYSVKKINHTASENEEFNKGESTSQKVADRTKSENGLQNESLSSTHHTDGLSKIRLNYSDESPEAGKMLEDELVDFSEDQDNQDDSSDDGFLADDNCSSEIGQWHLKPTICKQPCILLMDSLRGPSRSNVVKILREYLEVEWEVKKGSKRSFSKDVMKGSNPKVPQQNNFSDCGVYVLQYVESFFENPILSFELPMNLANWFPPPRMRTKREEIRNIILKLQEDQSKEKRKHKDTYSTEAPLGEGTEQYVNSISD

Compound | inhibition
O=C(NC1CCCCC1)c1ccc(-c2ccc(Cl)cc2)o1 | -2.51%
O=C(Nc1ccc(-c2ccc3nncn3n2)cc1)C1CCCCC1 | -18.8%
O=C(c1cnccn1)N1CCN(S(=O)(=O)c2cccc(Cl)c2)CC1 | -6.78%
O=C(Nc1ccnn1C1CCN(Cc2cccc(OCCO)c2)CC1)C1CCCC1 | -17.8%
COc1ccc(N(Cc2ccccc2)S(=O)(=O)c2cccc(C(=O)O)c2)cc1 | -6.92%
COc1ccc(/C=N/OCC(=O)N(Cc2ccccc2)c2ccccc2C(=O)O)cc1 | -17.2%
O=c1[nH]c(CN2CCOCC2)nc2cc(Cl)ccc12 | 0.886%
CN(Cc1c(F)cccc1Cl)C(=O)CNC(=O)c1ccc2c(c1)OCO2 | -13.3%
O=C(O)CS/C(=C\c1ccc(F)cc1)c1nc2ccccc2s1 | -11.1%
Cc1ccccc1NC(=O)CSc1ccc2nnc(-c3ccccn3)n2n1 | -3.48%
COc1cc(C#Cc2ccc3cc(CCCO)oc(=O)c3c2)cc(OC)c1 | 74% (active)
COc1ccc(/C=N/Nc2ccccc2C(=O)O)cc1 | 93.1% (active)
O=C(O)c1ccc(N/N=C/c2ccc3ncccc3c2)cc1 | 101% (active)
O=C(NCCc1ccc(Cl)cc1)C1CCCN1C(=O)NCc1ccccc1 (stereo unspecified) | 19.7%
O=C(CSC(=S)N1CCOCC1)c1cc(Br)cc(Br)c1O | -12.1%
c1csc(-c2nc(-c3ccncc3)no2)c1 | 60.3% (active)
COc1ccc(NC(=O)CS(=O)(=O)c2ccccc2)cc1 | 13.2%
CCCc1ccc(OCc2ccc(C(=O)N/N=C/c3cccc([N+](=O)[O-])c3)o2)c(OC)c1 | -3.27%
CCOC(=O)C1C(c2ccc(OC)c(OC)c2)c2c([nH][nH]c2=O)CC1(C)O (stereo unspecified) | -17.3%
CCOc1ccc2nc(C(=O)N3CCCC(C)C3)sc2c1 (stereo unspecified) | 70.8% (active)
COc1cc(/C=N/NC(=O)c2ccc(N3CCCC3=O)cc2)ccc1O | -7.53%
COc1cccc(CNn2cn[nH]c2=S)c1OCc1ccccc1 | -3.63%
COc1ccc(/C=C2\SC(=O)N(CCC(=O)NC3CCS(=O)(=O)C3)C2=O)cc1 (stereo unspecified) | 12.7%
Brc1ccc(-c2nnc(-c3ccccc3)o2)o1 | 67.5% (active)

Compound | inhibition
CCCN(CCc1ccccc1)C1CCc2c(O)cccc2C1 (stereo unspecified) | -8.37%
O=C(O)c1cc(Cl)c(Cl)cc1C(=O)Nc1cccc2ncccc12 | 57% (active)
COc1ccc(CCNC(=O)CS(=O)(=O)Cc2nc(-c3ccc(C)cc3)oc2C)cc1OC | 8.83%
O=C(c1ccc2nc(N3CCOCC3)sc2c1)N1CCN(c2ccc(Cl)cc2)CC1 | -6.6%
Cn1nc(-c2ccccc2)c(-c2nc(-c3ccc(Cl)cc3)no2)c1Cl | 3.33%
COc1ccc2c(c1OC)C(=O)OC2Nc1nc(-c2ccccc2)cs1 (stereo unspecified) | -5.84%
Cc1ccc(C)c(Cn2cnc3c(oc4ccccc43)c2=O)c1 | 9.24%
Cc1c(Cl)cccc1NC(=O)CC1SC(=NCC2CCCO2)NC1=O (stereo unspecified) | -0.542%
Cc1ccccc1NC(=O)C1CCN(C(=O)NC2CCCCC2)CC1 | -18.9%
COCCNC(=O)CCCN1C(=O)c2ccccc2Sc2ncccc21 | -28.9%
O=C(NCc1ccco1)C(c1ccncc1)N(C(=O)Cn1nnc2ccccc21)c1ccccc1 (stereo unspecified) | -7.82%
Cc1nc(N)c(Br)c(C)c1Br | 0%
CCN(CC)S(=O)(=O)c1ccc(-c2cn3ccc(C)cc3n2)cc1 | 11.7%
N#CCCN(C(=O)COC(=O)c1ccc2c(c1)OCCO2)c1ccccc1 | 6.71%
Cc1cc(NC(=O)OC(C)C)ccc1-c1ccc(NC(=O)OC(C)C)cc1C | -24.2%
Cc1cccc(/C=N/NC(=O)CNc2cccc3ccccc23)n1 | 78.3% (active)
CC(=O)Nc1cccc(C(=O)OCC(=O)c2ccc3c(c2)OCO3)c1 | 83.6% (active)
C[C@@H]1CN([C@@H](C)CO)C(=O)c2cc(NC(=O)C3CC3)ccc2O[C@H]1CN(C)C | 1.75%
N#C/C(=C(/O)COC(=O)COc1ccc(Cl)cc1)c1nc2ccccc2[nH]1 | -13.3%
CN(C(=O)c1cccc(NC(=O)C2CCN(C(=O)OC(C)(C)C)CC2)c1)C1CCC1 | -7.07%
Cc1ccsc1C(=O)N/N=C/c1ccc([N+](=O)[O-])cc1 | 82.9% (active)
COc1ccccc1N1CCN(S(=O)(=O)CCNC(=O)c2ccc(OC(C)C)cc2)CC1 | -8.31%
COc1ccccc1C(=O)Nc1ccc(NC(=O)c2ccco2)c(C)c1 | 66.3% (active)
Cc1cc(C(=O)N/N=C/c2ccc(N3CCOCC3)cc2)c(C)o1 | 84.3% (active)

Compound | inhibition
Cn1ncc(Br)c1C(=O)NCc1cccs1 | -1.6%
COc1ccc(C(=O)Nc2cc(C)c(NC(=O)c3ccccc3OC)cn2)cc1 | 37.3%
C/C=C/C=C/C(=O)O | -2.25%
Cc1ccc2nc(/C(C#N)=C\c3ccc(OC(=O)c4cccs4)cc3)[nH]c2c1 | -7.94%
Cc1noc(C)c1/C=N/Nc1ccc2ccccc2n1 | -42.7%
O=C(c1ccc(F)cc1)n1cc(C(=S)N2CCOCC2)c2ccccc21 | 5.26%
CN(C(=O)CSc1nncc2ccccc12)C1CCCCC1 | -34.7%
CCn1c(SCC(=O)Nc2ccc(Br)cc2)nc2sc3c(c2c1=O)CCN(C)C3 | 12.7%
Brc1ccccc1C1N=C(c2ccccc2)NO1 (stereo unspecified) | 38.9%
N/C(=N\OC(=O)c1ccc([N+](=O)[O-])cc1)c1ccccn1 | 93.3% (active)
Cc1cc(C)c(NC(=O)CN2CCOCCOCCOCCOCC2)c(C)c1 | -4.6%
O=C(NCCS(=O)(=O)N1CCN(c2ccccc2)CC1)c1ccco1 | 6.25%
COc1ccc(C(=O)Nc2cccc(NC(=O)c3ccc(OC)cc3OC)n2)c(OC)c1 | -18%
O=C(OCc1ccc(Br)cc1)c1cccc(-c2nnc(-c3ccccc3)o2)c1 | -4%
Cn1c(-c2ccc(C(=O)c3ccccc3)s2)nc2ccccc21 | 68.7% (active)
O=C(O)c1c(NC(=O)N2CCCC2)sc2c1CCCC2 | 9.21%
CCCc1cc(C(=O)Nc2ccc(Cl)cn2)cs1 | 86.5% (active)
COC(=O)c1scc(C)c1NC(=O)CSc1ccc(Cl)cc1 | -3.94%
CC(=O)N1CCN(C(=O)c2cccc(S(=O)(=O)Nc3ccc(C)cc3)c2)CC1 | -4.46%
O=C(Nc1ccc(NC(=O)c2ccc3c(c2)OCO3)cc1)c1cccc(Cl)c1 | -11.5%
COc1ccc([N+](=O)[O-])cc1N(CC(=O)Nc1ccccc1C(=O)N1CCOCC1)S(C)(=O)=O | -14.4%
CC(=O)C(CC(=O)N1CCCC1)C(=O)Nc1ccc(Cl)cc1 (stereo unspecified) | -4.11%
Cc1ccc(NC(=O)CS(=O)CC(=O)N(c2ccccc2)C(C)C(=O)NC2CCCC2)cc1 (stereo unspecified) | -5.91%
O=C(CCC(=O)OCC(F)(F)C(F)F)NCc1ccccc1 | -6.23%

Compound | inhibition
O=C(COC(=O)c1ccccn1)NNC(=O)c1ccc(Br)cc1 | 6.84%
O=C(COC(=O)c1ccc(F)cc1)Nc1ccc2c(c1)OCO2 | -6.02%
O=C(c1cnn2ccccc12)N1CCc2ccccc21 | 51% (active)
COC(=O)N/N=C/c1ccc(/C=N/NC(=O)OC)cc1 | -17.5%
Nc1ccn(CC(=O)N2CCN(c3ccccn3)CC2)c(=O)n1 | -3.83%
O=C(O)CSc1nccn1-c1cccc(Cl)c1 | -22.5%
COC(=O)c1sccc1NC(=O)CC1C(=O)NCCN1C(=O)Nc1ccc(F)cc1F (stereo unspecified) | -25.4%
COc1ccc(C(CNC(=O)c2cc3c(s2)CCCC3)N2CCOCC2)cc1 (stereo unspecified) | 3.85%
CCOC(=O)Cc1ncccc1C(=O)Nc1ccc(OC)cc1 | 10.7%
CCC(=O)Nc1ccc2nn(-c3ccc(F)cc3)nc2c1 | 76.9% (active)
Cc1ccn(-c2cccc(-n3ccc(C)n3)n2)n1 | -0.107%
Cc1nn(CC(=O)Nc2ccc(F)cc2)c(=O)c2ccccc12 | -16.4%
Cc1ccc(S(=O)(=O)N2CCN(C(=O)CN3C(=O)NC(C)(c4ccc(Cl)cc4)C3=O)CC2)c(C)c1 (stereo unspecified) | -2.29%
CC(OC(=O)c1cc2ccccc2[nH]1)C(=O)N(C)c1ccccc1 (stereo unspecified) | -10.7%
CCOC(=O)c1sc(NC(=O)C2CSC3(C)CCC(=O)N23)nc1C (stereo unspecified) | -17.8%
CCc1ccc(NC(=O)C(=O)NNC(=O)c2cccs2)cc1 | 85.8% (active)
CCN(c1ccccc1)S(=O)(=O)c1cccc(C(=O)NCc2ccccc2CN2CCOCC2)c1 | -16.6%
Cc1ccc(NC(=O)CSCC(=O)Nc2sccc2C#N)cc1 | 0.055%
Cc1cc(N2CCOCC2)nc(-c2ccc(Br)cc2)n1 | -6.76%
CCCn1nc(C(=O)OCc2nc(N)nc(Nc3ccccc3C)n2)c2ccccc2c1=O | -0.795%
O=c1cc(Cl)c2ccccc2n1-c1ccccc1 | -18.3%
O=C(c1ccccc1)N1N=C(c2ccccc2O)CC1c1ccc(Br)cc1 (stereo unspecified) | -41.6%
O=C(O)c1ccc(/C=C2\SC(=S)N(NC(=O)c3ccc(Br)cc3)C2=O)cc1 | -7.64%
COc1cccc(N2C(=O)CC(N3CCc4ccccc4C3)C2=O)c1 (stereo unspecified) | 0.083%
